Source: PubChem
Sampled rows, rich in hits. Any-hit rate of the full collection: about 4.2%.
MCF10A rereplic = induces DNA re-replication in MCF 10a normal breast cells; Potency, µM (highest dose often 46.1 µM), inactives show top-dose activity, positive = re-replication, actives largely listed as activators; 350,000 compounds, 2.9% hits; MCF 10A DNA re-replication, Hoechst nuclear intensity, 48 h; further: % of control where 0% means no effect; nearly all actives have a fitted effect of over 50% in size
Integrin act MD = activates integrin-mediated alleviation for muscular dystrophy | alpha7betagal myoblasts, beta-gal FDG fluorescence, 48 h | Potency, µM (doses to about 38.3 µM), inactives show at the highest dose activation, most hits filed as activators | 350,000 compounds, 0.064% hits | AID 624291;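 further: 100% = response of the positive control SU9516; nearly all actives have a fitted effect of over 60% in size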
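alpha7betagal+/- myoblasts (passage 13, 250/well) treated 48 h at 37C with compounds at 1:260 dilution of DMSO stock. Lysed, then beta-galactosidase activity read as FDG fluorescence (ex 480/em 540) after 30 min, with pre-read for autofluorescence.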
AT treatment = candidate therapy for ataxia-telangiectasia. F2112 A-T fibroblasts, KAP-1 phosphorylation AlphaLISA; neocarzinostatin DNA damage 30 min before lysis. Potency, µM (top dose mostly 57.5 µM), for inactives: at the top dose activation, usual class: activators. 320,000 compounds, 0.19% hits; further: % of control where 0% means no effect; nearly all actives have a fitted effect of over 45% in size
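ATM-like activity read as KAP-1 phosphorylation via AlphaLISA donor/acceptor antibody pairs after lysis and 6 hr at 25C. Cells were ATM-null patient fibroblasts (F2112, hTERT), dosed 60 min, then exposed to the DSB inducer NCS for 30 min.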
SW480 rerep = induces DNA re-replication in SW480 colon adenocarcinoma cells | SW480 DNA re-replication, Hoechst DNA content imaging, 48 h | Potency, µM (top dose mostly 46.1 µM), for inactives: top-dose re-replication activation, actives largely listed as activators | 340,000 compounds, 1.8% hits; further: % of control where 0% means no effect; nearly all actives have a fitted effect of over 55% in size
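Compounds, transferred as 23 nL by pin tool, were incubated with cells for 48 hr; DNA content per nucleus was then quantified by Hoechst staining and fluorescence plate imaging.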
Mito fusion yeast = mitochondrial division inhibition or fusion activation. S. cerevisiae fusion-defective mutant growth rescue, CellTiterGlo 48 h. Potency, µM (doses to about 46.1 µM), for the others: at the top dose growth rescue (activation), actives largely listed as activators. 320,000 compounds, 0.23% hits. AID 485298; further: % of control where 0% means no effect; nearly all actives have a fitted effect of over 45% in size
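Yeast fusion mutant, YPEG (non-fermentable carbon), compound, 48 h at 37C non-permissive; CellTiterGlo added, 10 min RT, luminescence read. Rescued growth = division inhibition.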
* marks the source's active call; other numbers are inactive results; ? = inconclusive; · = no result given; [ ] = remark or other dose. The call rests on the fitted dose curve; in most records, active means well fitted activation curve with a large enough effect; inconclusive means small, poorly fitted or top-dose-only effect; inactive means no such curve, though single readings can be large or run the other way. Potency means the concentration at half of the fitted maximal effect.

SMILES	MCF10A rereplic	Integrin act MD	AT treatment	SW480 rerep	Mito fusion yeast
CC(C)(C)c1ccc(C(=O)NNC(=S)NC(=O)c2cccnc2)cc1	8.9%	-28.0%	7.0%	14.6µM*	-47.2%
CC1CCN(S(=O)(=O)c2ccc3c(c2)C(Cl)(Cl)C(=O)N3)CC1	·	-30.8%	·	·	·
CCOC(=O)Cc1csc(NC(=O)CSc2nnc(-c3ccc(NS(=O)(=O)CC)cc3)o2)n1	19.3%	0.2%	·	3.6%	·
Cc1noc(C)c1COc1ccccc1C(=O)NCCc1ccc(F)cc1	-3.6%	12.0%	·	-9.1%	·
COc1ccc(OC)c(N=c2oc3cc(O)ccc3cc2C(N)=O)c1	16.4µM*	0.0%[7.66 µM]	-3.9%	18.4µM*	5.2%
CCc1ccc2nc(NC(=O)c3cc(C)on3)sc2c1	6.51µM*	1.0%	-3.1%	6.51µM*	4.5%
CNC(=O)c1ccc(-c2sc3nc(N4CCOCC4)c4c(c3c2N)CC(C)(C)OC4)o1	2.91µM*	31.5%	4.47µM*	?	8.5%
CCc1nnc(NC(=O)C2(C)COC(c3ccc(OC)cc3)OC2)s1 (stereo not given)	?	2.5%	2.1%	-3.2%	-1.6%
COc1cc2c(cc1OC)CN(C(=O)c1ccc([N+](=O)[O-])o1)CC2	?	-68.4%	15.2%	6.51µM*	-9.6%
CSc1cccc(NC(=O)NCc2cccc(CNC(=O)Nc3cccc(SC)c3)c2)c1	7.31µM*	-58.8%	7.0%	10.9%	16.2%
CC(C(=O)OCC(=O)Nc1ccccc1OC(F)F)N1C(=O)C2CC=CCC2C1=O (stereo not given)	·	-9.4%	·	·	·
COc1ccc(/C=C/c2nc(C#N)c(NCCN(C)C)o2)cc1OC	?	-15.0%	4.2%	?	-2.4%
C=C(C(=O)c1ccccc1)C(NC(C)(C)C)c1ccccc1 (stereo not given)	1.84µM*	-49.9%	·	2.91µM*	·
CC(C)(C)OC(=O)CNC(=O)c1[nH]cnc1C(=O)Nc1ccc(CNC(=O)OC(C)(C)C)cc1	?	-38.0%	-9.1%	-8.2%	-2.5%
COC(=O)[C@@H](NCc1cccc(CN([C@H](C(=O)OC)C(C)C)S(C)(=O)=O)c1)C(C)C	-14.3%	-14.0%	22.5%	-1.5%	-2.4%
CCN1CCN(c2nc3c(C)cccn3c(=O)c2/C=C(\C#N)C(=O)NCCOC)CC1	16.4µM*	13.1%	0.0%	6.51µM*	-0.5%
CCOC(=O)c1c2ccc(OCC(=O)N/N=C/c3ccc(C)cc3)cc2n2ccccc12	2.59µM*	14.2%	6.1%	?	-1.9%
COc1ccc(C2c3ccc4ccccc4c3Oc3ncn(CCCN(C)C)c(=N)c32)cc1 (stereo not given)	20.6µM*	-71.8%	5.7%	11.6µM*	-17.0%
CCN(CC)S(=O)(=O)c1ccc(N2C(=O)CC2(/C=C/c2ccccc2)C(=O)NC2CCCC2)cc1 (stereo not given)	?	2.8%	-1.6%	?	-8.4%
Oc1ccc(CCc2ccccn2)cc1	·	3.8%	·	·	·
COc1ccccc1NC(=O)C(C)OC(=O)C1CC(=O)N(Cc2ccco2)C1 (stereo not given)	·	6.3%	·	·	·
COc1ccc(CN(C)C(=O)c2ccc(NC(=O)CC3SC(N4CCCCC4)=NC3=O)cc2)c(OC)c1 (stereo not given)	29.9%	10.4%	·	-9.4%	·
c1ccc(CCc2ccccc2-c2nc(-c3cccnc3)no2)cc1	?	0.5%	39.8µM*	?	7.6%
O=C(CCl)N1c2ccccc2Sc2c1ccc1ccccc21	18.4µM*	0.0%	·	?	·
COc1cc(NS(=O)(=O)c2ccc(N/C=C(\C#N)c3nc4cc(Cl)ccc4o3)cc2)nc(OC)n1	?	-8.7%	4.1%	?	7.1%
SMILES	MCF10A rereplic	Integrin act MD	AT treatment	SW480 rerep	Mito fusion yeast
CCOC(=O)CC(c1ccc(N)cc1)n1c(C)ccc1C (stereo not given)	6.5%	37.9%	-3.2%	14.7%[1.84 µM]	-4.2%
Cn1c(=O)c2c(nc(OC3CCCCCC3)n2C)n(C)c1=O	0.7%	24.7%	·	-7.6%	·
O=C(c1ccc(CN2CCc3ccccc3C2)cc1)N1CCN(c2ccc(F)cc2)CC1	7.31µM*	-17.2%	·	-9.5%	·
CN(C(=O)c1ccc(COc2ccccc2Br)o1)c1ccccc1	-1.9%	15.1%	-2.4%	-15.0%	1.1%
NC(=O)c1ccc(Oc2ccc(C(N)=O)cc2)cc1	10.4%	13.1%	2.1%	29.3%	-0.3%
CCSc1nc2cc(OC)c(OC)cc2c(=O)n1CCc1ccccc1	20.7%	-8.2%[7.66 µM]	·	-8.0%	6.1%
CCOC(=O)Cc1csc(NC(=O)CSc2nnc(C)n2C)n1	-1.8%	4.1%	0.2%	-20.4%	0.7%
CC1(C)CC(=O)C(N=Nc2cccc(S(=O)(=O)N3CCOCC3)c2)=C(O)C1	-4.9%	-26.7%	17.8µM*	-2.2%	-9.5%
CCCCCCc1cc2cc(C(=O)OCC)c(=O)oc2cc1O	?	37.9%	1.2%	1.3µM*	?
Cc1ccc(C(C)C)c(OCCCN2CCc3ccccc3C2)c1	20.5%	?	?	?	-7.5%
CCOC(=O)CN1C(=O)N[C@H](c2ccc(Br)cc2)C(C(C)=O)=C1C	6.51µM*	-23.9%	-9.3%	?	0.2%
O=C(Cc1cccc2ccccc12)Nc1ccccc1Br	12.4%	29.5%	7.6%	-8.6%	2.1%
COc1ccc(NC(=O)CCN2C(=O)c3ccncc3C2=O)cc1OC	-0.7%	0.9%	9.1%	-28.8%	-1.1%
Cc1oc(-c2ccccc2Cl)nc1CS(=O)CC(=O)NC1CC1 (stereo not given)	14.4%	-29.5%	-14.3%	3.6%	2.1%
COC(=O)/C(=C\Nc1ccc(Cl)cc1Cl)NC(=O)c1ccc(OC)cc1	18.4µM*	-23.0%	-6.7%	6.51µM*	-1.2%
O=c1cc(-c2ccccc2)oc2cccc(O)c12	-7.5%	-3.7%	·	-8.6%	·
COc1ccc(-c2cc(C(F)(F)F)n3ncc(C(=O)N(C)Cc4ccccc4)c3n2)cc1	?	8.0%	8.5%	23.1µM*	17.5%
COc1cc(/C=C/C(=O)OCC(=O)NCc2ccc(F)cc2)ccc1O	14.6µM*	-12.8%	3.9%	8.2µM*	·
COc1ccc(/C=C2\CN(Cc3ccccc3)C/C(=C\c3ccc(OC)cc3)C2=O)cc1	8.2µM*	-47.8%	0.7%	·	14.3%
O=C(COc1ccc(C(=O)c2ccccc2)cc1)NCc1ccc(F)cc1	4.11µM*	0.0%	2.8%	7.31µM*	12.0%
